A number with no mark means an inactive call. The rule behind the calls is not given here.
system: Aerobactin synthetase IucA (Klebsiella pneumoniae hvKP1); assay: Biochemical IucA enzyme inhibition primary screen of the Spectrum library (AID 1346200); conditions: malachite green pyrophosphate, A620, at 8 µM, hits give low values;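 note: 100% = wells without compound and 0% = wells lacking enzyme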

| Compound | activity remaining |
| --- | --- |
| COc1cc2c(cc1OC)C(=O)C(CC1CCN(Cc3ccccc3)CC1)C2 (stereo not given) | 107% |
| CC(=O)/C(=C\c1ccccc1)CC(=O)O | 98.6% |
| CCCCCN=C(N)N/N=C/c1c[nH]c2ccc(OC)cc12 | 108% |
| NC(COCc1ccccc1)C(=O)O (stereo not given) | 105% |
| O=c1c(O)c(-c2ccc(O)c(O)c2)oc2cc(O)ccc12 | 101% |
| C1N2CN3CN1CN(C2)C3 | 104% |
| CC1(C)S[C@@H]2[C@H](NC(=O)[C@H](NC(=O)N3CCNC3=O)c3ccccc3)C(=O)N2C1C(=O)O (stereo not given in full) | 95.7% |
| C/C=C\C1=C(C(=O)O)N2C(=O)C(NC(=O)C(N)c3ccc(O)cc3)C2SC1 (stereo not given) | 115% |
| Nc1ccc(S(=O)(=O)Nc2ccccn2)cc1 | 97.8% |
| CN(C)CCCO[C@H]1[C@@H](C(O)CO)OC2OC(C)(C)O[C@@H]21 (stereo not given in full) | 95% |
| OC[C@@H](O)C(O[C@@H]1O[C@H](CO)[C@H](O)[C@H](O)[C@H]1O)[C@H](O)[C@@H](O)CO (stereo not given in full) | 116% |
| COC(=O)[C@@H]1OC(=O)C2OC23[C@@]1(C)CCC1[C@@]2(C)CCC(=O)C(C)(C)C2C[C@@H](OC(C)=O)[C@]13C (stereo not given in full) | 112% |
| CC(C(=O)O)c1ccc(C(=O)c2cccs2)cc1 (stereo not given) | 104% |
| c1ccc2c(c1)CN1CCCC1=N2 | 99.8% |
| COc1cc(O)c2c(c1)C(=O)c1cc(C)cc(O)c1C2=O | 97.7% |
| CCn1cc(C(=O)O)c(=O)c2cc(F)c(N3CCNCC3)cc21 | 115% |
| O=C(Oc1cc(OC(=O)c2ccccc2)c2c(c1)O[C@H](c1ccc(OC(=O)c3ccccc3)c(OC(=O)c3ccccc3)c1)[C@@H](OC(=O)c1ccccc1)C2)c1ccccc1 | 106% |
| Cc1c(N(C)C)c(=O)n(-c2ccccc2)n1C | 123% |
| CC1=C(CCC(=O)O)c2cc3nc(cc4[nH]c(cc5[nH]c(cc1n2)c(C)c5C(C)O)c(C)c4C(C)O)C(C)=C3CCC(=O)O (stereo not given) | 107% |
| O=C(/C=C/c1ccccc1)c1ccc(O[C@@H]2O[C@H](CO)[C@@H](O)[C@H](O)[C@H]2O)cc1O | 116% |

| Compound | activity remaining |
| --- | --- |
| CON=C1C[C@]2(C[C@@H]3C[C@@H](C/C=C(\C)C[C@@H](C)/C=C/C=C4\CO[C@@H]5[C@H](O)C(C)=C[C@@H](C(=O)O3)[C@]45O)O2)O[C@H](/C(C)=C/C(C)C)[C@H]1C | 93.8% |
| CCS(=O)(=O)CCn1c([N+](=O)[O-])cnc1C | 124% |
| CC(C)=CCOc1cc2oc(=O)ccc2cc1O | 109% |
| Cc1ccc(C(C)C)cc2c(C)ccc1-2 | 121% |
| CCC(=O)O[C@H]1CCC2C3CCc4cc(O)ccc4C3CC[C@@]21C (stereo not given in full) | 101% |
| CC1(C)C(=O)C=C[C@@]2(C)C1CC(=O)[C@@]1(C)C3=CC(=O)O[C@@H](c4ccoc4)[C@]3(C)CCC12 (stereo not given in full) | 107% |
| C=CCCCCCCCCC(=O)O | 111% |
| CC(=O)[C@H]1CCC2C3CCC4=CC(=O)CC[C@]4(C)C3CC[C@@]21C (stereo not given in full) | 106% |
| COc1ccc(-c2oc3cc(O[C@H]4O[C@H](CO)[C@@H](O)[C@H](O)[C@H]4O)c(OC)c(O)c3c(=O)c2OC)cc1O | 77.6% |
| O=C(O)CCCN1C(=O)c2cccc3cccc(c23)C1=O | 110% |
| COC(=O)c1c(C)c2c(c(C)c1O)OC(=O)c1c(C)c(Cl)c(O)c(Cl)c1O2 | 111% |
| COc1c(C(C)C)oc2cc3oc(=O)ccc3cc12 | 102% |
| C#CCCCCCCCCCCCC(=O)CC(O)COC(C)=O (stereo not given) | 122% |
| CC(=O)Oc1cc(OC(C)=O)c2c(c1)O[C@H](c1ccc(OC(C)=O)c(OC(C)=O)c1)[C@@H](OC(C)=O)C2 | 98% |
| C[C@H](N)[C@H](O)c1cccc(O)c1 | 115% |
| COc1ccc(-c2cc(=O)c3c(O)c(OC)c(O[C@H]4O[C@H](CO[C@@H]5O[C@@H](C)[C@H](O)[C@@H](O)[C@H]5O)[C@@H](O)[C@H](O)[C@H]4O)cc3o2)cc1 | 109% |
| O=C(CC(=O)c1ccccc1)c1ccccc1 | 101% |
| CC(=O)O[C@H]1CC[C@@]2(C)C(CC[C@]3(C)C2C(=O)C=C2C4[C@@H](C)[C@H](C)CC[C@]4(C(=O)O)CC[C@]23C)C1(C)C (stereo not given in full) | 113% |
| O=C(O)c1cc(O)c(O)c(O)c1 | 117% |
| CC/C(=C(/CC)c1ccc(O)cc1)c1ccc(O)cc1 | 104% |

Source: PubChem BioAssay
